According to publication PMC5540273 (PLoS ONE, 2017):

Tests used:
Settings in all cases: concentration: 1 μM, replicates: in singlicate; n = 1
MKNK1 = tested on: MKNK1
MKNK2 = tested on: MKNK2
MLCK = tested on: T1, MLCK
T1 construct: gene MYLK3

MLK1 = tested on: T2, MLK1
T2 construct: gene MAP3K9

MLK2 = tested on: MLK2
MLK3 = tested on: MLK3
MRCKA = tested on: MRCKA
MRCKB = tested on: T3, MRCKB
T3 construct: gene CDC42BPB

MST1R = tested on: MST1R
MST1 = tested on: T4, MST1
T4 construct: gene STK4
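Note: KINOMEscan kinase panel screen.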

Structure (SMILES) | %Inh (MKNK1) | %Inh (MKNK2) | %Inh (MLCK) | %Inh (MLK1) | %Inh (MLK2) | %Inh (MLK3) | %Inh (MRCKA) | %Inh (MRCKB) | %Inh (MST1R) | %Inh (MST1)
O=S(=O)(c1ccc(-c2ccnc3[nH]ccc23)cc1)N1CCCC1 [GSK846226] | 14% | 46% | 4% | 0% | 0% | 0% | 0% | 0% | 16% | 0%
COc1cc2ncn(-c3cc(OCC4CCCO4)c(C(N)=O)s3)c2cc1OC (stereo not drawn) [GSK204607] | 0% | 4% | 0% | 0% | 0% | 10% | 8% | 0% | 16% | 0%
Fc1cc(Cl)ccc1Nc1ccnc2cc(I)ccc12 [GW551191] | 0% | 18% | 2% | 0% | 0% | 0% | 16% | 0% | 82% | 0%
O=C(O)COc1ncnc2cc(-c3ccc4[nH]ncc4c3)sc12 | 8% | 13% | 1% | 10% | 4% | 0% | 0% | 0% | 25% | 73%
Cc1cccc(-c2cc(Nc3ccncc3)c3ccccc3n2)n1 [GSK223675] | 11% | 4% | 0% | 0% | 0% | 0% | 0% | 0% | 33% | 0%
Cc1ccccc1-n1cnc2c(N)ncnc21 [SKF-97510] | 0% | 0% | 0% | 0% | 0% | 1% | 0% | 0% | 0% | 0%
O=c1cc(N2CCOCC2)nc2n(Cc3cccc(Cl)c3Cl)ccn12 [GSK2286295] | 7% | 1% | 16% | 0% | 0% | 7% | 8% | 0% | 25% | 0%
COc1cc2ncnc(Nc3ccc4nc(-c5ccccc5)[nH]c4c3)c2cc1OC.Cl [GW282450] | 2% | 2% | 0% | 0% | 0% | 33% | 14% | 14% | 26% | 0%
CS(=O)(=O)c1ccc(-c2c(-c3ncn[nH]3)sc(N3CCOCC3)c2C#N)cc1 | 0% | 0% | 13% | 0% | 51% | 15% | 0% | 16% | 29% | 24%
Cn1ccc2ncnc(Oc3ccc(NC(=O)Nc4ccccc4)cc3)c21 | 13% | 43% | 0% | 0% | 0% | 19% | 0% | 16% | 10% | 0%
Fc1cccc(COc2nnc(-c3ccc4c(c3)CCO4)o2)c1 | 0% | 0% | 7% | 0% | 19% | 0% | 0% | 1% | 10% | 0%
COc1ccc2nc(-c3cccc(C)n3)nc(Nc3ccncc3)c2c1 [GSK204919] | 0% | 9% | 0% | 0% | 0% | 7% | 38% | 94.1% | 26% | 11%
Cc1csc(-c2nc(Nc3ccncc3)c3ccccc3n2)n1 [GW869640] | 0% | 38% | 2% | 8% | 60% | 0% | 0% | 44% | 11% | 18%
COc1ccc(Nc2nccc(-c3cccc(NC(=O)c4cc5cc(F)ccc5[nH]4)c3)n2)cc1 [GSK1229782] | 26% | 0% | 9% | 5% | 20% | 34% | 27% | 2% | 31% | 16%
NC(=O)c1nnc2ccccc2c1N | 12% | 0% | 0% | 84% | 0% | 0% | 0% | 0% | 10% | 4%
Cc1cccc(-c2nc(Nc3cccc(C(N)=O)c3)c3ccccc3n2)n1 [GW876019] | 0% | 0% | 0% | 4% | 0% | 0% | 38% | 32% | 0% | 31%
Cc1ccc(NC(=O)Nc2cc(C(C)(C)C)nn2-c2ccccc2)cc1 [GSK1014915] | 28% | 91.9% | 2% | 0% | 0% | 12% | 23% | 8% | 41% | 52%
COc1ccccc1CNC(=O)c1cc(C(=O)c2ccccc2C)c[nH]1 [GSK364507] | 5% | 2% | 9% | 0% | 0% | 0% | 40% | 0% | 36% | 0%
